# Source: PubChem (several laboratories)
# Mtb FBA inh = Mtb FBA enzyme inhibitors, primary screen, biochemical, fluorescence, strain H37Rv. inhibition, % at 1 µM. 2.3% of 360,000 active. purified M. tuberculosis FBA, fluorescence read-out; in the data active = inhibition above about 27%;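 note: 0% = vehicle and 100% = reference inhibitor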
# UGM FP inh = M. tuberculosis UGM enzyme inhibitors, primary screen, biochemical, fluorescence polarization, single point; UDP-galactopyranose mutase (Mycobacterium tuberculosis (strain ATCC 25618 / H37Rv)), …; purified UGM, fluorescence polarization probe displacement; inhibition, % at 10 µM; 0.06% of 320,000 active; in the data active = inhibition above about 10%, passing the limit was not always enough
# Rv3671c inh = Rv3671c serine protease inhibitors, primary screen, biochemical, fluorescence polarization, M. tuberculosis H37Rv | P9WHR9 | inhibition, % at 5.96 µM | AID 2606, 2010 | 0.048% of 320,000 active; in the data active = inhibition above about 38%;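 note: extracellular domain of Rv3671c used as enzyme; 0% = enzyme with DMSO and 100% = no enzyme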
# Target sequence (P9WHR9 whole entry, looked up, the tested form may be a part): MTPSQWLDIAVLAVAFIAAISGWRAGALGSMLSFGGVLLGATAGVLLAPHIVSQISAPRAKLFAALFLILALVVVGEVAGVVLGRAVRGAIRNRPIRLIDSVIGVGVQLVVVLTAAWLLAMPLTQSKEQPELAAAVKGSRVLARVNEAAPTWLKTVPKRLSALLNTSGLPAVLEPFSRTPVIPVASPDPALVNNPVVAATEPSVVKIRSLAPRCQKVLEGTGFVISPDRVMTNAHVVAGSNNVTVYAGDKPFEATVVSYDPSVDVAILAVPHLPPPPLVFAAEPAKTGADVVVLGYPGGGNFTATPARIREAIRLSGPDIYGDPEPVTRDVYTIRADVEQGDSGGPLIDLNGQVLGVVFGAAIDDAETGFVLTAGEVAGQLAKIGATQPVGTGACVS
# GDH-TPI counter = GDH-TPI coupling enzyme inhibitors, primary screen, artefact control for M. tuberculosis FBA inhibitor project, biochemical, absorbance, full deck; GDH-TPI coupled enzyme counterscreen, NADH absorbance; inhibition, % at 4.8 µM; 1.2% of 360,000 active; in the data active = inhibition above about 30%;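 note: 0% = DMSO wells and 100% = wells lacking the enzyme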
# Active calls of the source: *; · = no result given; + = active, no number. In the library only some 3.5% were active in any assay of this set; here they are far more common.
SMILES,Mtb FBA inh,UGM FP inh,Rv3671c inh,GDH-TPI counter
CCc1n[nH]c(=S)n1/N=C/c1c(C)nn(-c2ccccc2)c1Cl,-0.4,2.8,-8.3,6.1
Cc1cc(OCc2nn[nH]n2)c2c(C)c(CC(=O)O)c(=O)oc2c1,+,2.1,6.8,18.6
Cc1csc(NC(=O)CSc2nc3[nH]c(=O)cc(O)c3s2)n1,9.4,·,·,31.8*
O=C(Nc1c(-c2ccccc2)[nH][nH]c1=O)c1ccco1,2.1,·,·,·
Cc1cc(/C=C(/C#N)c2cccc(F)c2)c(C)n1-c1cccnc1,-1.6,1.5,-0.4,38.2*
O=C(/C=C/c1ccco1)Oc1cc(Br)cc(/C=N/NC(=O)c2ccccc2O)c1,2.7,2.5,-9.8,43.2*
Cc1c(C=O)c2ccccn2c1C(=O)c1ccc(F)cc1,-2.3,-1.4,-6.7,33.0*
O=C(Nc1ccc(F)cc1)c1ccc2[nH]c(=O)c(=O)[nH]c2c1,2.0,-4.0,5.6,9.5
CN(C)c1ccc(-c2nc3ccccc3n2C)cc1,+,-2.5,-2.3,17.7
COc1ccc(NC(=O)CN2CCN(c3ccccn3)CC2)cc1Cl,+,1.8,-0.3,-2.6
O=C(c1cnc2n(c1=O)CCS2)N1CCN(c2ccc([N+](=O)[O-])cc2)CC1,-11.1,-2.6,1.5,11.5
Cc1noc(C)c1NC(=O)N(C)C[C@H]1Oc2ccc(NC(=O)Nc3ccc(C(F)(F)F)cc3)cc2C(=O)N([C@H](C)CO)C[C@@H]1C,1.1,0.3,-12.8,7.2
CCCn1c(=O)[nH]c(=O)c2c1nc(-c1ccc(C#N)cc1)n2CCOC,+,1.4,3.9,-2.3
COCc1cc(C)nc2sc(C(=O)Nc3ccc(C(=O)OC)cc3)c(N)c12,1.2,0.6,3.2,6.6
O=C(NCCOc1ccccc1)c1ccc2c(c1)S(=O)(=O)c1cc(Cl)ccc1C2=O,1.0,2.4,12.3,-3.5
S=c1nc(-c2ccccc2)[nH]c2ccc(Br)cc12,-2.2,1.0,2.2,7.9
O=C(/C=C/c1ccco1)Nc1cccnc1,-1.2,0.9,2.4,21.0
O=c1oc2ccccc2cc1-c1nnc(-c2cccc(Br)c2)o1,3.6,1.4,0.1,7.0
COc1cc(/C=N/Nc2nc(=O)[nH]nc2C)cc([N+](=O)[O-])c1O,-11.5,1.0,3.9,38.0*
CC1(C(=O)O)CCCN(C(=O)c2cccnc2Oc2ccccc2)C1 (stereo unspecified),-1.2,·,·,11.1
C=CC(C)(C)c1[nH]cnc1/C=C1\NC(=O)C(C(C)C)NC1=O (stereo unspecified),4.8,-3.5,2.5,32.4*
C/C(=N\NC(=O)c1ccccc1O)c1c(O)n(Cc2ccccc2)c(=O)[nH]c1=O,7.5,0.1,6.3,46.8*
Cc1cccc(Nc2ncc3c(n2)CC(c2ccco2)CC3=O)c1 (stereo unspecified),-0.4,-3.3,-20.8,26.4
COc1ccc(NS(=O)(=O)c2ccc3oc(=O)c4[nH]c(=O)c(=O)n(C)c4c3c2)cc1,3.1,-0.6,-0.5,33.8*
Cn1cc(/C=N/NC(=O)c2ccc(C#N)cc2F)c2ccccc21,0.1,5.7,1.6,17.8
SMILES,Mtb FBA inh,UGM FP inh,Rv3671c inh,GDH-TPI counter
COc1cccc2cc(C(=O)NCc3ccccn3)c(=O)oc12,-1.0,0.4,4.2,4.4
C/C(=N\Nc1nc2ccccc2[nH]1)c1ccc2c(c1)OCO2,1.6,1.2,5.4,31.1*
Cc1ccc2c(c1)-n1c(nc3ccccc3c1=O)C(CC(C)C)NC2=O (stereo unspecified),·,-0.3,-5.5,·
Cc1noc(C)c1C(=O)N1CCC1(C)C(=O)NS(=O)(=O)c1cccs1 (stereo unspecified),-2.8,·,·,-4.0
CCCc1ccc(C(=O)NNc2ccccc2F)cc1,3.4,0.1,-2.2,-1.6
COc1ccc(Br)c(Cn2c(C)c(C(=O)NCCC#N)sc2=O)c1,0.5,·,·,6.2
Cc1cc(NCC2CCCO2)n2c(nc3ccccc32)c1C#N (stereo unspecified),+,-3.4,0.9,7.5
Cn1c(=O)c2[nH]c(NN=Cc3ccccc3)nc2n(C)c1=O,-2.7,·,·,26.3
CCOC(=O)N1CCN(CC(=O)c2ccc(O)c(C)c2O)CC1,-2.8,1.9,-12.4,0.8
O=C(NCc1ccccc1)c1ccc(-c2cn[nH]c2)c2ccoc12,31.6*,·,·,9.7
CCOC(=O)c1ccccc1OCc1cc(/C=N/NC(=O)c2ccncc2)ccc1OC,2.9,2.4,-28.4,37.9*
